Assay outcomes deposited in PubChem BioAssay by National Center for Advancing Translational Sciences (NCATS).
Sampled rows, rich in hits. Any-hit rate of the full collection: about 5.9%.
ATXN2 expr inh: Primary qHTS for Inhibitors of ATXN expression; HEK-293 ATXN2-luciferase reporter, luminescence, 24 h; Potency, µM (titrated, usually from 57 µM), for the others: top-dose activity change, negative = inhibition, hits mostly inhibitors; actives 0.72% (n = 360,000); further: on the % scale 0 is the no-effect control and ±100 the full control effect; nearly all actives have a fitted effect of over 55% in size
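ATXN2-luciferase reporter cells (luciferase flanked by upstream and downstream ATXN2 gene portions) were treated 24 h at 37 °C with compounds at up to 57 uM. SteadyGlo luminescence gave expression; GF-AFC fluorescence gave viability.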
KB-3-1 cytotox: qHTS assay for MDR1-selective chemotherapeutics: Primary screen using the parental adenocarcinoma cell KB-3-1. KB-3-1 viability, CellTiter-Glo ATP luminescence, 72 h. Potency, µM (doses to about 46.1 µM), hits mostly cytotoxic. actives 1.4% (n = 400,000). AID 1347075, 2019; further: on the % scale 0 is the no-effect control and ±100 the full control effect; nearly all actives have a fitted effect of over 60% in size
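Parental KB-3-1 adenocarcinoma cells in phenol-red-free DMEM with 10% FBS were pin-treated with compounds at several concentrations, incubated 72 h at 37 °C, and viability read by CellTiter-Glo luminescence; concentration-effect curves were fitted after normalization.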
TGFb SMAD3 inh: qHTS for Inhibitors of TGF-b; HepG2 CAGA-GFP TGF-b/SMAD3 reporter, GFP fluorescence, 18 h; TGF-beta stimulated, 500 pg/mL final; Potency, µM (highest dose often 46.1 µM), inactives show top-dose activity, negative = inhibition, hits mostly inhibitors; actives 1.2% (n = 410,000); further: on the % scale 0 is the no-effect control and ±100 the full control effect; nearly all actives have a fitted effect of over 65% in size
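TGF-beta reporter screen: HEPG2 CAGA-GFP, 1% FBS, 500 pg/mL TGF-beta final, 18 h; per-cell GFP summed per well; curves fitted and categorized by class.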
KB-V1 cytotox: qHTS assay for MDR1-selective chemotherapeutics: Primary screen using the drug-selected MDR subline cells KB-V1; KB-V1 MDR cells viability, CellTiter-Glo, 72 h; Potency, µM (titrated, usually from 46.1 µM), most hits filed as cytotoxic; actives 3.4% (n = 400,000); AID 1347076, 2019; further: on the % scale 0 is the no-effect control and ±100 the full control effect; nearly all actives have a fitted effect of over 60% in size
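KB-V1 MDR subline cells in DMEM (phenol-red free, 10% FBS) exposed to compounds in qHTS concentration series for 72 h at 37 degrees C. Viability read by CellTiter-Glo luminescence; concentration-effect curves fitted after normalization and correction.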
HepG2 tox: qHTS for Inhibitors of TGF-b: Cytotox Counterscreen; HepG2 CAGA-GFP viability, ATP luminescence, 18 h; Potency, µM (highest dose often 46.1 µM), for the others: at the top dose activity change, negative = cytotoxicity, actives largely listed as cytotoxic; actives 0.76% (n = 410,000)
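HepG2 CAGA-GFP cells (1000/well, DMEM with 1% FBS) received compound, then TGF-beta at 500 pg/mL final, and were incubated 18 hours at 37 degrees C. Viability was read by CellTiter-Glo luminescence. Media-only wells were set as complete cell-killing and DMSO as no toxicity.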
ATXN viability: Viability Counterscreen for Primary qHTS for Inhibitors of ATXN expression | actives 0.49% (n = 400,000) | Potency, µM (titrated, usually from 56.7 µM), actives largely listed as cytotoxic | S2 cells (HEK-293 line with an ATXN2-luciferase reporter) viability, CellTiter-Fluor protease fluorescence, 24 h; further: nearly all actives have a fitted effect of over 40% in size
Starred values were filed as active, the others as inactive; i = inactive; ? = inconclusive; · = no result shown; [ ] = another dose, or the depositor's remark. The call rests on the fitted dose curve; in most records, active means well fitted curve in the direction sought with a large enough effect; inconclusive means small, poorly fitted or top-dose-only effect, or another doubt; inactive means no such curve, though single readings can be large; an effect the other way counts as inactive or inconclusive. Potency means the concentration at half of the fitted maximal effect.

SMILES	ATXN2 expr inh	KB-3-1 cytotox	TGFb SMAD3 inh	KB-V1 cytotox	HepG2 tox	ATXN viability
COc1ccc(CCn2c(=O)c3cccnc3n(CC(=O)Nc3ccc(C)cc3C)c2=O)cc1OC	4%	i	-9%	i	-11%	i
OCC1CCCN(c2nc3cc4c(cc3cc2CNCc2cccc(C(F)(F)F)c2)OCO4)C1 (stereo not given)	·	·	·	·	·	i
Cc1cccc(CNC(=O)c2sc(=O)n(Cc3c(C)cccc3C)c2C)c1	6%	?	?	21µM*	-6%	i
COc1ccc(C(CC(=O)O)NC(=O)c2cc3ccccc3oc2=O)cc1OC (stereo not given)	11%	i	28%	i	4%	i
O=C(NNC(=S)Nc1ccc(Br)cc1)c1ccc(N2CCOCC2)c([N+](=O)[O-])c1	-7%	i	?	i	-26%	i
Cc1ccc(NC(=O)c2ccccc2OCC(=O)Nc2ccccc2F)cc1S(=O)(=O)N(C)C	·	5.2µM*	-2%	?	-9%	i
O=C(c1ccc(OC2CCN(Cc3ccc(C(F)(F)F)cc3)CC2)cc1)N1CCCCC1	-16%	i	6%	i	-6%	i
CN(CC(=O)Nc1ccccc1C(=O)N1CCCC1)S(=O)(=O)c1ccc(Cl)cc1	1%	i	-4%	7.3µM*	-2%	i
c1ccc(CSc2nnc(-c3ccccc3)c(-c3ccccc3)n2)cc1	-4%	i	-5%	18µM*	-35%	i
O=C1CCCc2nc(N3CCN(Cc4ccccc4)CC3)ncc21	-6%	i	-5%	21µM*	-6%	i
O=c1c2cccc3c2c(nn1CN1CCOCC1)-c1ccccc1-3	-16%	4.1µM*	-17%	1.6µM*	-9%	i
Cc1ccccc1NC(=O)c1ccc(CN(c2ccccc2)S(=O)(=O)c2ccccc2)cc1	-16%	i	-2%	10µM*	-10%	i
Cc1ccc(-n2ncc3c(NCc4ccc5c(c4)OCO5)ncnc32)c(C)c1	-14%	?	0%	4.1µM*	-25%	i
COc1ccccc1C(=O)N1CCCC(c2nc(SCCN3CCOCC3)ncc2C)C1 (stereo not given)	·	·	·	·	·	i
COc1ccccc1N1CCN(CC(O)COc2cc(OC)c(OC)c(OC)c2)CC1 (stereo not given)	-4%	·	·	·	·	i
CCn1cc([N+](=O)[O-])c(C(=O)N2N=C(c3cccc4ccccc34)CC2c2ccccc2O)n1 (stereo not given)	?	i	13µM*	i	-55%	?
CN1CCN(c2nc3ccccc3nc2C(C#N)S(=O)(=O)c2ccccc2)CC1 (stereo not given)	·	?	7.9µM*	i	-42%	i
O=C(O)C1CCC1	3%	·	·	·	·	i
CCc1nnc(N/N=C/c2cc(Br)c(O)cc2O)n1N	-31%	?	7.9µM*	i	10µM*	i
CC1(C)N=C(N)N=C(N)N1c1cc(Cl)ccc1Cl	·	i	-4%	i	-87%	i
O=C(N/N=C/c1ccccn1)c1ccc([N+](=O)[O-])cc1Cl	-39%	i	-9%	i	-35%	i
O=C(CNC(c1ccccc1)c1ccccc1)Nc1ccccc1F	-16%	i	-3%	i	-13%	i
CCOc1cc(CNC2CCCC2)cc(Cl)c1OCc1ccc(F)cc1	22µM*	i	?	i	11µM*	28µM*
O=C(NCc1cccc(C(F)(F)F)c1)c1ccc2sc([C@H]3C[C@H](O)[C@@H](CO)O3)nc2c1	-19%	i	-2%	i	-7%	i
O=NN(Cc1cccnc1)C(=O)NC1CCCCC1	15%	i	3%	i	-5%	i
SMILES	ATXN2 expr inh	KB-3-1 cytotox	TGFb SMAD3 inh	KB-V1 cytotox	HepG2 tox	ATXN viability
COc1ccc(-c2nnc(SCCC(=O)O)n2-c2ccccc2)cc1	0%	18µM*	-5%	i	5%	?
CC(OC(=O)c1cccc(O)c1)C(=O)N(C)Cc1ccccc1 (stereo not given)	10%	i	21%	?	24%	i
CCOc1[nH]c(/N=C/c2ccccc2)c(C#N)c1C#N	·	?	19%	i	-21%	·
O=C(C1COc2ccccc2O1)N1CCN(S(=O)(=O)c2cc(F)ccc2F)CC1 (stereo not given)	5%	i	-7%	i	-3%	i
c1ccc(Nc2nc(NCC3CCCO3)c3ccccc3n2)cc1 (stereo not given)	-32%[11.3 µM]	16µM*	?	21µM*	-18%	?
COC(=O)c1c(NC(=O)CN2C(=O)NC3(CCCCC3C)C2=O)sc2c1CCC2 (stereo not given)	-9%	10µM*	16%	i	2%	i
COC(=O)C(Nc1ccccc1Cl)(c1cc(C)c(O)c(C)c1)C(F)(F)F (stereo not given)	?	?	10µM*	8.2µM*	16µM*	i
Fc1ccccc1OCc1nc(-c2ccc(-n3cccc3)cc2)no1	2%	i	-6%	i	-28%	i
Cc1cc(N2CCCC2)nc2ccc(NC(=S)NCCCN3CCC(C)CC3)cc12	?	i	?	?	18µM*	?
COc1ccc(C(=O)Nc2c(C)ccc3nsnc23)cc1[N+](=O)[O-]	0%	i	1%	15µM*	7%	i
CC1CCC(Nc2ncnc3onc(-c4ccc(Cl)cc4)c23)CC1 (stereo not given)	0%	i	13%	i	2%	i
